Inconclusive results are not listed. Values without a mark were called inactive. Active and inactive are the calls of the source. Calls come from the whole dose curve; as a rule, active = well fitted cell-killing curve with a large enough effect; inconclusive = small, poorly fitted or top-dose-only effect, or effect the other way; inactive = no such curve, though single readings can be large or run the other way.
Potency is the fitted concentration of half-maximal effect.

A short description of this test: Quantitative High-Throughput drug screen in 47 multiple myeloma cell lines against the NCATS MIPE library collection: KMS28PE_JCRB cell viability assay (AID 1918983). Note: nearly all actives have a fitted effect of over 35% in size. The settings on record: KMS28PE multiple myeloma viability, CellTiter-Glo ATP, 48 h; series mostly up to 45.8 µM; viability, % of DMSO control: at the top concentration. The source says:
PI: Beverly A. Mock Ph.D.
Laboratory of Cancer Biology and Genetics,
Center for Cancer Research, National Cancer Institute,
National Institute of Health, Bethesda, Maryland
Drug resistance and disease progression are common in multiple myeloma (MM) patients, underscoring the need for new therapeutic combinations. […] We hypothesized that effective combinations would reduce MYC expression and enhance p16 activity. […] These preclinical data identify potentially useful drug combinations for evaluation in drug-resistant MM and reveal potential mechanisms of combined drug sensitivity.
Described herein is the primary MIPE qHTS used to cherrypick compounds. Validated compounds were then further tested for potential synergistic activiy.
[1] Peat TJ, Gaikwad SM, Dubois W, Gyabaah-Kessie N, Zhang S, Gorjifard S, Phyo Z, Andres M, Hughitt VK, Simpson RM, Miller MA, Girvin AT, Taylor A, Williams D, D'Antonio N, Zhang Y, Rajagopalan A, Flietner E, Wilson K, Zhang X, Shinn P, Klumpp-Thomas C, McKnight C, Itkin Z, Chen L, Kazandijian D, Zhang J, Michalowski AM, Simmons JK, Keats J, Thomas CJ, Mock BA. Drug combinations identified by high-throughput screening promote cell cycle transition and upregulate Smad pathways in myeloma. Cancer Lett. 2023 Aug 1;568:216284. doi: 10.1016/j.canlet.2023.216284. Epub 2023 Jun 24. PMID: 37356470; PMCID: PMC10408729.
SEQUENCE No. (e.g., 1, 2, 3, etc.); […] (e.g., Cells, Incubation, Reagent, etc.); VALUE and DESCRIPTION.
1; Cells; 5 uL; white, solid bottom 1536-well Greiner assay plate.
2; Compounds; 23 nL; Kalypsis pin tool (Wako USA) equipped with a 1536-well pin head to transfer to the assay plates.
3; Incubation; 48 hours; 37C incubation.
4; Reagent;5uL; CellTiter Glo (Promega).
5; Detector; 425V; Luminescence; Viewlux PerkinElmer.
NOTES (numbers refer to Sequence numbers above)
1. The cell-based screening methods employed in this study were like those previously published. Briefly, the corresponding myeloma cell lines were screened in 1,536-well plates with 500 cells, 5-uL per well for inhibition of cell viability (assessed by measuring ATP levels with CellTiterGlo).
2. NCATS MIPE 4.0 library of approved and investigational drugs were added using the Kalypsis pin tool. Wells treated with DMSO only for 100% viability and media only for 0% viability were used as controls.
3. The assay plates were covered and incubated for 48 hours in a 37C, 5% CO2 incubator with controlled humidity.
4. After 48 hours, CellTilter-GloTM luminescent substrate mix (Promega) reagent was added to the assay plate and plates we incubated for 5 min at room temperature.
5. Signal was measured as median relative luminescence units on a ViewLux (PerkinElmer) multiplate reader.
[1] Heske CM, Davis MI, Baumgart JT, Wilson K, Gormally MV, Chen L, Zhang X, Ceribelli M, Duveau DY, Guha R, Ferrer M, Arnaldez FI, Ji J, Tran HL, Zhang Y, Mendoza A, Helman LJ, Thomas CJ. Matrix Screen Identifies Synergistic Combination of PARP Inhibitors and Nicotinamide Phosphoribosyltransferase (NAMPT) Inhibitors in Ewing Sarcoma. Clin Cancer Res. 2017 Dec 1;23(23):7301-7311. doi: 10.1158/1078-0432.CCR-17-1121. Epub 2017 Sep 12. PMID: 28899971; PMCID: PMC6636827.
On to `CC(C)C[C@H](CN)CC(=O)O`, for which the “viability, % of DMSO control” value is 128%. Take `CN1C(=O)CCS(=O)(=O)C1c1ccc(Cl)cc1` (stereo not given): the “viability, % of DMSO control” value was 115%. With `COc1cc(OC)c(OC)cc1C=O`, the “viability, % of DMSO control” value was 128%. Take `CC(C)c1cccc(C(C)C)c1O`: the “viability, % of DMSO control” value is 136%. Consider `CN1C(=O)COc2c(C(=O)NC3CN4CCC3CC4)cc(Cl)cc21` (stereo not given), for which the “viability, % of DMSO control” value was 113%.

As for `C[C@]12CCC(=O)C=C1CC[C@@H]1[C@H]3CC[C@](C)(O)[C@@]3(C)CC[C@@H]12`, the “viability, % of DMSO control” value was 115% [at 92.2 µM].

On to `CCC1(c2ccc(N)cc2)CCC(=O)NC1=O` (stereo not given), for which the “viability, % of DMSO control” value was 110%. Consider `CC(NC(C)(C)C)C(=O)c1cccc(Cl)c1` (stereo not given), for which the “viability, % of DMSO control” value is 96%. Regarding `C[C@]12CC[C@H]3[C@@H](CC[C@@]45O[C@H]4C(O)=C(C#N)C[C@]35C)[C@H]1CC[C@H]2O`, the “viability, % of DMSO control” value was 136%. In the case of `C[C@](O)(CS(=O)(=O)c1ccc(F)cc1)C(=O)Nc1ccc(C#N)c(C(F)(F)F)c1`, the Potency is 26.4 µM (active).

The values are drawn from PubChem BioAssay (NCATS).
